From PubChem BioAssay
A selection: hits, their analogues and other compounds. The true share with any hit is near 1.1%.
SRC3 inh = SRC3 coactivator transcriptional activity inhibitors, primary screen, cell-based, luminescence; Nuclear receptor coactivator 3 (Homo sapiens), Q9Y6Q9; HEK293 GAL4-SRC3 luciferase reporter; inhibition, % at 3.6 µM; hit rate 0.17% among 360,000; AID 588352, 2011;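 active = inhibition above a per-campaign cutoff, the mean of all compounds plus 3 SD, cut at about 60% in these data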;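 also: 0% = DMSO-treated cells and 100% = gossypol-treated cells at 36 µM; higher means less SRC3-driven luciferase light from the GAL4 reporter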
Target sequence (Q9Y6Q9 whole entry, looked up, the tested form may be a part): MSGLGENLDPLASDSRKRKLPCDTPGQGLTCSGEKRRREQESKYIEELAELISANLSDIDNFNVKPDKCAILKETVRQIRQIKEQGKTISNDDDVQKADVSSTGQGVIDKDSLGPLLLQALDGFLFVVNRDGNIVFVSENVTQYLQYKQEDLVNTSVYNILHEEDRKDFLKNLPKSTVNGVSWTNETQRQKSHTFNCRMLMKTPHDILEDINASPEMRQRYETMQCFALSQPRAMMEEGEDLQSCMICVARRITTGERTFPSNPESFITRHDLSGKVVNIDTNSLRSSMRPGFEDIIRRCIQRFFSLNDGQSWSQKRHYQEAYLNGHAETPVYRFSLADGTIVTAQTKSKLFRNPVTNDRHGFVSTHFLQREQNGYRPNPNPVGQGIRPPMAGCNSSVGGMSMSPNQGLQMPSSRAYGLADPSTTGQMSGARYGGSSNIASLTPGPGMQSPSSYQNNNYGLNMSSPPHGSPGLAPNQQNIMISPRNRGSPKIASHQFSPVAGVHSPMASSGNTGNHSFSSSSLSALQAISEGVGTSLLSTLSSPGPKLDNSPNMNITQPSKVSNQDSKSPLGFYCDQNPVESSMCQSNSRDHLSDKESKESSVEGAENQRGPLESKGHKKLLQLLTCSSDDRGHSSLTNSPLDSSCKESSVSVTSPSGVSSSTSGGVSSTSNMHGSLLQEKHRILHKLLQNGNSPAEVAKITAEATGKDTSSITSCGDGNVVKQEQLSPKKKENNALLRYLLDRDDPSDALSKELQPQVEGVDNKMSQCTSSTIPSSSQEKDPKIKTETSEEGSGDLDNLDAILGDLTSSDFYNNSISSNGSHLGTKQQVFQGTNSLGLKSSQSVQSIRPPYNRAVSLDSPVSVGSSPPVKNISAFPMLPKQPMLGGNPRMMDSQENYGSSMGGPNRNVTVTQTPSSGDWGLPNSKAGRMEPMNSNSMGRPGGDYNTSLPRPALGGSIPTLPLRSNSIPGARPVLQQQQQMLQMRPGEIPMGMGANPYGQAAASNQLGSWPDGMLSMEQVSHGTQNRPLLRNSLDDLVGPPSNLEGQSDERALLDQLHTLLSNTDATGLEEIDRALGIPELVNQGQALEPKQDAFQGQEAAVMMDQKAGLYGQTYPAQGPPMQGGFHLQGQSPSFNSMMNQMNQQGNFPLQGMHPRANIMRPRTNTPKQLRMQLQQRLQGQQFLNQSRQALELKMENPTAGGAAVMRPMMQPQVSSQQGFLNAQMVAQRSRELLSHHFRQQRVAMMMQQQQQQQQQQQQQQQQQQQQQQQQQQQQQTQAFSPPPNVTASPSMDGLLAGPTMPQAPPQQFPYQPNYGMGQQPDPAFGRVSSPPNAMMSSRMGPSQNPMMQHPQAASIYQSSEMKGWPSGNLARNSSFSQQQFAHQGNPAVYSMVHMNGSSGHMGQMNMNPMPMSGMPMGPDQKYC
NCOA2 inhibitor = inhibition of GAL4-SRC2 driven luciferase reporter, primary screen, SRC2 inhibitor project, cell-based, luminescence; hit rate 0.17% among 370,000; Nuclear receptor coactivator 2 (Homo sapiens), Q15596; AID 651957, 2012; HEK293 GAL4-SRC2 luciferase reporter; inhibition, % at 9 µM;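 active = inhibition above the mean inhibition of all tested compounds plus 3 SD, set per campaign, cut at about 52% in these data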;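 also: 0% = DMSO treated cells and 100% = cells given Gossypol at 36 µM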
LRH-1 inv ag = LRH-1 (NR5A2) inverse agonists, primary screen, cell-based, luminescence, HEK293T, StAR-luciferase reporter | Nuclear receptor subfamily 5 group A member 2 (Homo sapiens), O00482 | hit rate 0.13% among 360,000 | inhibition, % at 3.6 µM | AID 602396, 2012 | LRH-1 transfected, 24 h;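 active = inhibition above the mean inhibition of all tested compounds plus 3 SD, cut at about 73% in these data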;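 also: 0% = DMSO wells and 100% = reporter-only cells lacking LRH-1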
GalR3 antagonist = GalR3 antagonists in HEK293 cells, primary screen, cell-based, fluorescence readout; Galanin receptor type 3 (Homo sapiens), O60755; hit rate 0.44% among 360,000; AID 651719, 2012; HEK293 GalR3-CNG cAMP membrane potential fluorescence; galR3 body fused to GalR1 C-terminus; inhibition, % at 3 µM;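 active = inhibition above the screen-wide average plus 3 SD, cut at about 13% in these data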;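 also: forskolin and galanin both at EC90 stimulate the cells; cAMP rise reported by CNG channel membrane potential dye signal; 0% = forskolin plus galanin with DMSO and 100% = forskolin alone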
NCOA1 inh = SRC1 coactivator transcriptional activity inhibitors, primary screen, cell-based, luminescence; Nuclear receptor coactivator 1 (Homo sapiens), Q15788; HEK293 GAL4-SRC1 luciferase reporter; inhibition, % at 3.6 µM; hit rate 0.12% among 360,000;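 active = inhibition above the campaign mean plus 3 SD, with each screening campaign given its own cutoff, cut at about 60% in these data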;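 also: 0% = DMSO treated cells and 100% = gossypol at 36 µM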
COUP-TFII inh = NR2F2 transcriptional activity inhibitors, primary screen, cell-based, luciferase reporter, HEK293T, luminescence. COUP transcription factor 2 (Homo sapiens), P24468. HEK293T NGFI-A luciferase reporter. inhibition, % at 8.6 µM. hit rate 0.7% among 370,000;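 active = inhibition above a per-plate cutoff, mean inhibition of test wells between control levels plus 3 SD, cut at about 38% in these data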;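 also: cells cotransfected with COUP-TFII expression vector driving the NGFI-A reporter; 0% = median of COUP-TF2 test wells and 100% = reporter-only cells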
VP16 Luc counter = Gal4-VP16 luciferase reporter inhibitors, counter-screen for COUP-TFII antagonist project, cell-based, luminescence, HEK293; shares compounds with COUP-TFII inh; inhibition, % at 8.5 µM; hit rate 25% among 2,500; AID 687007, 2013; in the data active = inhibition above about 13%
COUP-TFII conf = NR2F2 transcriptional activity inhibitors, confirmation, cell-based, luciferase reporter, HEK293, triplicate. hit rate 45% among 2,500. shares compounds with COUP-TFII inh. HEK293 NGFI-A luciferase reporter, luminescence. inhibition, % at 8.5 µM;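 active = mean inhibition over three repeats above a set limit taken from the earlier primary screen, cut at about 38% in these data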;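 also: 100% = cells given the luciferase reporter alone without the COUP-TF2 vector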
The depositor's hits bear a star; · = not tested or not shown.

SMILES	SRC3 inh	NCOA2 inhibitor	LRH-1 inv ag	GalR3 antagonist	NCOA1 inh	COUP-TFII inh	VP16 Luc counter	COUP-TFII conf
Cc1cccc(C)c1OCc1cc(C(=O)N(Cc2c(C)nn(C)c2C)C2CC2)no1	23	10	12	-10	19	51*	0	32
COC(=O)c1ccc2nc(NC(=O)C(C)(C)C)sc2c1	37	22	18	-6	25	66*	-75	35
COc1ccc(Cc2nc3ccc(C(=O)N4CCN(C)C(C)C4)cc3o2)cc1OC (stereo not drawn)	20	26	29	1	19	49*	9	46*
COC(=O)[C@]12C[C@H](CC(=O)N3CCC(c4ccccc4)CC3)C(=O)N(Cc3ccco3)C1=C[C@H](C1CCCC1)O[C@@H]2C	·	1	·	·	·	-19	·	·
Cc1ccc2[nH]c(C)c(/C=C/c3cc[n+](C)cc3)c2c1	16	-10	54	-10	13	41*	5	20
CCOC(=O)N1CCC(Nc2ncnc3c2cnn3-c2ccc(C)cc2C)CC1	26	26	24	0	31	59*	3	43*
Cc1ccc(C2=[N+]([O-])C3(CCCCC3=O)N(O)C2(C)C)cc1 (stereo not drawn)	-2	78*	8	-2	4	80*	-6	-7
O=C(CCN1CCOCC1)c1ccc(N2CCCCC2)cc1	24	63*	32	-7	11	60*	39*	40*
COc1ccc(NC(=O)O/N=C/c2c(C)nn(C(C)(C)C)c2C)cc1	-2	-76	-26	1	-23	18	·	·
COc1ccc2c(C)c(Cl)c(=O)oc2c1	4	-23	-11	-4	4	-15	·	·
CCCCN1CN2Cc3ccc(C)cc3C2CS1(=O)=O (stereo not drawn)	·	1	·	·	·	-6	·	·
N#Cc1c(NC(=O)CSc2ncn[nH]2)sc2c1CCCC2	26	75*	39	-5	23	77*	78*	74*
COc1ccc(/C=C/C(=O)Nc2ccccc2C)cc1S(=O)(=O)N1CCOCC1	0	-13	-36	-7	-14	48*	-80	-20
O=C(NC1CCCc2c1cnn2-c1ccccc1F)c1ccccn1 (stereo not drawn)	-47	11	-34	-7	21	-51	·	·
O=C(Nc1ccccc1)C1=C[C@H](C2CCCCC2)C[C@H](OCCCCO)O1	2	-10	-8	-5	-24	12	·	·
COc1cc(-c2coc3c(C(=O)NCc4ccc(OC)c(OC)c4)cccc23)ccc1O	-1	-8	38	-6	-5	67*	0	63*
O=C(CCCN1C(=O)/C(=C/c2ccccc2Cl)SC1=S)NCCCN1CCOCC1	15	79*	18	2	18	63*	10	15
CC(=O)Nc1ccc(C(=O)N/N=C/c2ccccc2OCc2ccccc2)cc1	-1	-44	-12	-8	-11	-25	·	·
CCN1/C(=C\C(=S)Nc2ccccc2)Sc2ccccc21	6	-16	7	-3	-17	-6	·	·
CCCN1C=CC(=C2C(=O)c3ccccc3C2=O)C=C1	67*	85*	28	-4	47	85*	73*	85*
O=C(Nc1ccc(N2CCOCC2)nc1)c1ccc(C(F)(F)F)cc1	19	24	1	4	8	49*	10	35
Cc1c(C(=O)NCc2ccc(Cl)c(Cl)c2)sc(=O)n1Cc1ccc(S(=O)(=O)N(C)C)cc1	4	-2	12	0	5	38*	3	16
